Source: PubChem BioAssay (National Center for Advancing Translational Sciences (NCATS))
Only some compounds are listed: those with a hit (about 8.5% of all), similar ones and a draw of the others.
JMJD2E inh = qHTS Assay for Inhibitors of Human Jumonji Domain Containing 2E (JMJD2E); Lysine-specific demethylase 4E (Homo sapiens), B2RXH2; JMJD2E catalytic domain, FDH-coupled NADH fluorescence (FDH is formaldehyde dehydrogenase); Potency, µM (doses to about 57.1 µM), without a hit: at the top dose activity change, negative = inhibition, hits mostly inhibitors; hit rate 1.6% among 230,000; AID 2147, 2009; active = well fitted inhibition curve with a large enough effect, not every such curve was filed as active; inconclusive = small, poorly fitted or top-dose-only effect, or another doubt; inactive = no such curve, though single readings can be large or run the other way;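 also: potency is read from the fitted curve at half-maximal effect; 0% = wells with enzyme and -100% = buffer wells without enzyme; nearly all actives have a fitted effect of over 50% in size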
Target sequence (B2RXH2 1-337 limits assumed): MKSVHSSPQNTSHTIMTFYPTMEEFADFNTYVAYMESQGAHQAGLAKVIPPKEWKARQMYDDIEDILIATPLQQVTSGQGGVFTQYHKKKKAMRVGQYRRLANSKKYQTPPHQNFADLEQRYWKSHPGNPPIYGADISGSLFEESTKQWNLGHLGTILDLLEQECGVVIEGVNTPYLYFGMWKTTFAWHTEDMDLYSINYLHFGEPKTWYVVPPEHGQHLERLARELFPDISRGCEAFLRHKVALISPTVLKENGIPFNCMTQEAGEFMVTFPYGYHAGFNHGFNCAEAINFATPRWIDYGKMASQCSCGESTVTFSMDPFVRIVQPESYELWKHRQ
Coupling enz = qHTS Assay for Inhibitors of Fructose-1,6-bisphosphate Aldolase from Giardia Lamblia: Coupling assay counterscreen; coupling enzyme system counterscreen, AmpLite Red fluorescence; activity change, negative = inhibition, % at 58.2 µM, hits read low; hit rate 0.67% among 290,000; AID 2472, 2010; in the data active = activity change below about -30%
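Compounds tested against the coupling enzymes alone at 57.5 uM final; readout was AmpLite Red fluorescence (525/598 nm) after 20 min at RT.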
Sfp inh = qHTS Assay for Inhibitors of Bacillus subtilis Sfp phosphopantetheinyl transferase (PPTase) | Biochemical Sfp PPTase activity, qHTS | hit rate 3.5% among 310,000 | Potency, µM, for the others: largest response in the series, negative = inhibition, usual class: inhibitors | 4'-phosphopantetheinyl transferase ffp (Bacillus subtilis), Q9F4F7;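 also: the enzyme is Sfp with the accession as filed and its product quenches rhodamine fluorescence; potency is read from the fitted curve at half-maximal effect; 0% = enzyme reaction without inhibitor and -100% = no enzyme wells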
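With Hepes-Na pH 7.6 buffer containing 10 mM MgCl2, Sfp (15 nM) modified BHQ-2-YbbR (12.5 uM) using rhodamine-CoA (5 uM). Two reads 30 minutes apart at 525/598 nm yielded each well's rate.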
NPSR antag = qHTS Assay for Antagonists of the Neuropeptide S Receptor: cAMP Signal Transduction; Q6W5P4; CHO-NPSR cells, cAMP TR-FRET, antagonist mode; Potency, µM (doses to about 38.3 µM), for the others: top-dose activity change, negative = inhibition, most hits filed as inhibitors; hit rate 1% among 220,000; AID 1461, 2008; also: potency is read from the fitted curve at half-maximal effect; nearly all actives have a fitted effect of over 50% in size
ALDH1A1 block = qHTS Assay for Inhibitors of Aldehyde Dehydrogenase 1 (ALDH1A1); Aldehyde dehydrogenase 1A1 (Homo sapiens), P00352; Purified ALDH1A1, NADH fluorescence, propionaldehyde substrate; Potency, µM (top dose mostly 75.3 µM), for the others: at the highest dose activity, negative = inhibition, most hits filed as inhibitors; hit rate 7.3% among 220,000; active = well fitted inhibition curve with a large enough effect, not every such curve was filed as active; inconclusive = small, poorly fitted or top-dose-only effect, or another doubt; inactive = no such curve, though single readings can be large or run the other way;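 also: potency is read from the fitted curve at half-maximal effect; plate controls were no enzyme wells and a reference inhibitor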
Target sequence (P00352 whole entry, looked up): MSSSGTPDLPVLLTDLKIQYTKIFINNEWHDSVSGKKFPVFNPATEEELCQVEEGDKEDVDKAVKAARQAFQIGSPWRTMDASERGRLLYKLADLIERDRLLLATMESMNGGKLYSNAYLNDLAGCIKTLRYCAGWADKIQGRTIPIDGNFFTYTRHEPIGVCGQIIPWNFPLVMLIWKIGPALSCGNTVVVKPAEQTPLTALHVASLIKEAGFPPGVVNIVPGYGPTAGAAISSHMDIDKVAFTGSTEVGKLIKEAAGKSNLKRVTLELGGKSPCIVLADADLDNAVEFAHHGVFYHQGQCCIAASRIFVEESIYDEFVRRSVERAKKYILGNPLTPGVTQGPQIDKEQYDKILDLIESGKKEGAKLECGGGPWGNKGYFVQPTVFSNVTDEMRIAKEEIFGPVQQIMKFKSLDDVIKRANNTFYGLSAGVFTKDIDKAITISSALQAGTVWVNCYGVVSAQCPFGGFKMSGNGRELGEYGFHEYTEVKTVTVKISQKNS
GoLoco inh red = qHTS Assay for Inhibitors of RGS12 GoLoco Motif Activity (Red Fluorophore) | Guanine nucleotide-binding protein G(i) subunit alpha-1 (Homo sapiens), P63096 | Gai1:RGS12 GoLoco peptide FP, rhodamine, 10 min | Potency, µM (series often up to 61.6 µM), inactives show at the top dose activity, negative = inhibition, most hits filed as inhibitors | hit rate 0.44% among 230,000 | AID 880, 2007; active = well fitted inhibition curve with a large enough effect, not every such curve was filed as active; inactive = no such curve, though single readings can be large or run the other way; also: potency is read from the fitted curve at half-maximal effect; nearly all actives have a fitted effect of over 30% in size
An asterisk follows results filed as active; ? = inconclusive; . = no result shown; [ ] = dose if it differs, or a comment. Unless noted, calls follow the shape of the dose curve; as a rule, active = well fitted curve in the direction sought with a large enough effect; inconclusive = small, poorly fitted or top-dose-only effect, or another doubt; inactive = no such curve, though single readings can be large; an effect the other way counts as inactive or inconclusive. Unless noted, % is scaled to controls: 0 for no effect and ±100 for the full control effect.

SMILES | JMJD2E inh | Coupling enz | Sfp inh | NPSR antag | ALDH1A1 block | GoLoco inh red
CCOc1ccc(S(=O)(=O)N/N=C(\C)Cc2ccc(OC)cc2)cc1 | 6.0% | 3.8 | 9.5% | 1.1% | 2.82µM* | -6.7%
O=C(N/N=C/C=C\c1ccco1)c1cccnc1 | -11.0% | -14.1 | 31.6µM* | -13.1%[46.1 µM] | ? | 2.0%
Cn1c(=O)c2c(nc(N3CCCCC3)n2CC(O)COc2ccccc2)n(C)c1=O (stereo not given) | . | 1.9 | 22.4% | . | . | .
O=C(O)COc1cccc2c1CCC=C2CCO/N=C(\c1ccccc1)c1cccnc1 | . | 12.2 | -5.8% | . | . | .
Nn1c(-c2cccc(Br)c2)n[nH]c1=S | ? | -0.1 | ? | -3.4%[46.1 µM] | 22.4µM* | 4.7%
COc1ccc(C(=O)NC(=S)NCc2ccc(-c3nc4ccccc4o3)cc2)cc1OC | 5.0% | 1.0 | ? | -13.8%[46.1 µM] | 5.01µM* | 24.2%
CCOC(=O)Cc1csc(NC(=O)NC2(C(F)(F)F)Oc3cc(Cl)c(Cl)cc3O2)n1 | 28.2µM* | -9.3 | ? | 3.9%[46.1 µM] | -4.0% | 6.2%
Cc1cccc(NC(=O)N(Cc2cc3cc(C)ccc3[nH]c2=O)CC2COCCO2)c1 (stereo not given) | -0.4% | 0.9 | -10.3% | -6.9% | 31.6µM* | 23.5%
CC(C)(C)NC(=O)C(=O)NNC(=O)c1ccco1 | -10.2% | 2.0 | 79.4µM* | 10.6% | -0.6% | 5.1%
CC(=O)n1c(=O)c2ccccc2c(=O)n1-c1ccccc1 | . | -0.2 | 25.4% | . | . | .
Cc1cccc(N2CCN(C3=NC(=O)/C(=C\c4cn[nH]c4-c4ccccc4)S3)CC2)c1 | ? | 3.1 | 11.7% | -3.1%[46.1 µM] | 3.3% | -3.4%
O=C(O)c1ccc(N/N=C/c2cn(Cc3ccc(F)cc3)c3ccccc23)cc1 | ? | -0.9 | -13.2% | ? | . | 5.9%
O=C1CS/C(=N/N=C2CCCC2)N1 | 2.8% | 3.3 | -4.3% | 1.7% | -3.7% | -3.8%
CC(=O)NC(C)C(=O)OCC(=O)Nc1ccc(Br)cc1 (stereo not given) | -4.6% | -3.9 | 7.4% | 0.4%[46.1 µM] | ? | -36.1%
COc1cc(C(=S)N2CCCC2)ccc1OCc1ccc(C)cc1 | . | 0.3 | -17.6% | . | . | .
CCOC(=O)c1sc(=S)n(-c2cc(F)ccc2F)c1N | 8.6% | -2.1 | 56.2µM* | 7.0%[46.1 µM] | 20µM* | -6.5%
CN1CCN(C2=C(NS(=O)(=O)c3cccs3)C(=O)c3ccccc3C2=O)CC1 | -4.5% | -30.7* | 3.4% | -50.5% | . | 6.2%
COc1cccc(/C=N/NC(=O)CNC(=O)c2cccs2)c1O | 8.91µM* | 0.6 | 10.2% | -1.9% | . | 2.1%
COc1ccc(NC(=O)CCNS(=O)(=O)c2ccc(Cl)c([N+](=O)[O-])c2)cc1S(N)(=O)=O | . | 0.5 | 21.9% | . | . | .
Nn1cnc2cc3ccccc3cc2c1=O | . | -0.3 | 19.3% | . | . | .
O=C(CSc1nnc(-c2ccc(C(F)(F)F)cn2)s1)c1ccccc1 | -18.1% | -0.4 | 9.9% | 0.0% | ? | 5.7%
COc1cc(NC(=O)c2cccc(C)c2)c(Cl)cc1[N+](=O)[O-] | 2.3% | -6.4 | 7.8% | 6.2% | ? | 10.8%
COc1cc2c(C(=O)NCc3ccc4c(c3)OCO4)cn(CC(C)C)c(=O)c2cc1OC | -20.0% | 0.2 | 9.6% | -6.4%[46.1 µM] | 0.141µM* | 3.1%
Cc1nc2ccc(NC(=O)COc3ccccc3C)cc2s1 | -16.4% | -7.2 | 31.6µM* | -4.0% | -2.4% | -53.2%
CCc1ccc2nc(N(CCCN(C)C)C(=O)c3ccc(S(=O)(=O)N(C)C4CCCCC4)cc3)sc2c1 | . | . | 44.7µM* | . | . | .
SMILES | JMJD2E inh | Coupling enz | Sfp inh | NPSR antag | ALDH1A1 block | GoLoco inh red
COCCN(CCOC)c1nc(C)nc2c1nc(-c1ccccc1)n2CCCN(C)C | ? | 1.1 | 32.0% | . | ? | -1.9%
O=c1ccc2[n+]([O-])c3ccc(O)cc3oc-2c1 | ? | 1.1 | ? | ? | . | 10µM*
COc1cc2c(=O)n(CCC(=O)NCC3CCCO3)c(=O)n(CC(=O)c3ccc(Cl)cc3)c2cc1OC (stereo not given) | 1.2% | -0.3 | 0.7% | -13.3% | -12.1% | 6.5%
CCOC(=O)c1[nH]c2ccccc2c1NC(=O)c1ccco1 | 0.1% | -27.8 | 50.1µM* | 0.2%[46.1 µM] | 4.6% | 0.3%
CCOC(=O)C1=C(CSc2nc(-c3ccncc3)ccc2C#N)OC(N)=C(C#N)C1c1cccnc1 (stereo not given) | -18.1% | 1.5 | 79.4µM* | -20.8%[46.1 µM] | ? | 13.1%
COc1cccc(CNS(=O)(=O)c2cc3c(cc2Cl)NC(=O)CO3)c1 | . | 0.9 | 2.6% | . | . | .
COc1ccc2c(c1)CC/C(=C\C=C\c1ccccc1OC)C2=O | 1.8% | -40.3* | 25.1µM* | -10.2%[46.1 µM] | -2.2% | 33.8%
NC(=O)c1cccc([N+](=O)[O-])c1 | . | . | . | . | -0.2% | 9.0%
O=C(NCC1OCCCN1S(=O)(=O)c1cc(F)ccc1F)C(=O)NC1CCCC1 (stereo not given) | . | . | 7.5% | . | . | .
Cc1cc(C)cc(OCCn2ccnc2)c1 | . | -1.5 | 20.9% | . | . | .
COc1cccc2sc(Nc3nc(-c4ccccn4)cs3)nc12 | 1.5% | -13.5 | -19.8% | 1µM* | -6.0% | .
Cc1cc(C)c(NC(=O)CSc2nnc(-c3ccncc3)n2Cc2ccco2)c(Cl)c1 | -1.2% | 2.2 | 20µM* | -14.4%[46.1 µM] | -9.3% | 12.0%
O=C(O)c1ccc(N2CC3CC(C2)c2cccc(=O)n2C3)c(NC(=S)Nc2ccc(Br)cc2)c1 (stereo not given) | -11.1% | -2.8 | 56.2µM* | -1.2% | ? | 2.3%
CCNC(=S)NNC(=O)c1cc(C2CC2)nc2ccccc12 | 2.5% | -0.1 | 17.9% | -8.2%[46.1 µM] | 0.6% | 5.1%
Cc1ccc(N2CCN(C(=S)c3ccc(N(C)C)cc3)CC2)cc1 | -6.2% | 0.2 | 20µM* | -2.4%[46.1 µM] | 7.94µM* | 22.2%
CCOc1ccc(N2C(=O)S/C(=C\c3ccc(O)c(OC)c3)C2=O)cc1 | 0.6% | 1.5 | -8.6% | -16.4% | . | 4.0%
O=C1CCCN1CCCNc1nc2c(S(=O)(=O)c3ccc(Br)cc3)nnn2c2ccccc12 | . | . | 8.3% | . | . | .
